Pf apPOL inh = Pf-apPOL DNA polymerase inhibition | inhibition, % at 10 µM | AID 1794808 | hit rate 0.25% among 210,000 | Recombinant Pf-apPOL, molecular beacon fluorescence, 1.5 h
mHTT-CaM PPI inh = disrupts binding of mutant huntingtin to calmodulin; AID 1671202; hit rate 3.6% among 190,000; AlphaScreen His-mHTT/GST-CaM binding, luminescence; P42858; inhibition, % at 15 µM
Large screens that a line does not name were inactive. A selection: hits, their analogues and other compounds. The true share with any hit is near 3.6%. Rule as the data show it: active = inhibition above about 50%; inactive = the rest.

COc1ccc(-c2nc3c(c(=O)[nH]2)CCN(C(=O)c2nccc4ccccc24)C3)cc1	none
O=S(=O)(NC1CC2CCC1C2)c1ccccc1 (configuration not stated)	none
COc1cc(NC(=O)c2ccccc2)c(OC)cc1NC(=O)COc1ccccc1	mHTT-CaM PPI inh 59
CCn1cc(-c2ccc(C)cc2)cc1C(=O)NCc1ccncc1	none
O=C(CCc1nc(-c2ccccn2)no1)NCc1ccc2c(c1)OCO2	none (no result: mHTT-CaM PPI inh)
CC(C)(C)c1cc(Br)cc(SSc2cc(Br)cc(C(C)(C)C)c2O)c1O	none (no result: Pf apPOL inh)
COc1ccc(CCN2COc3ccc4c5c(oc4c3C2)C(=O)c2ccccc2C5=O)cc1OC	none
CCCc1cc(=O)[nH]c(SCc2cccc(C)c2)n1	none
O=C(NCc1cnccn1)c1ccc(N2CCNC(c3ccccc3)C2)nc1 (configuration not stated)	none
CC(=O)c1ccc(N2C(=O)Nc3cc(Cl)c(Cl)cc3N2O)cc1	none
COc1ccccc1C1=NN(C(=O)CN2CCOCC2)C(c2ccccc2Cl)C1 (configuration not stated)	none
COc1ccc(CNc2ccc3cn[nH]c3c2)cc1Br	mHTT-CaM PPI inh 70.7
Cc1nc(Nc2ccc(F)cn2)sc1C(=O)N1CCN(c2ccccc2)CC1	mHTT-CaM PPI inh 68
CCCCC[C@@H](C)N1C[C@@H](COCc2ccccc2)Oc2cc(N3CC[C@@H](O)C3)ccc2S1(=O)=O	mHTT-CaM PPI inh 99
COc1cccc(CN2CCSCC2)c1	none
COC(=O)c1ccc(NC(=O)C2CC(=O)N(CCc3c[nH]c4ccc(F)cc34)C2)cc1 (configuration not stated)	mHTT-CaM PPI inh 59
CC(NC(=O)c1ccccc1N)c1ccccc1 (configuration not stated)	none
CCN(Cc1ccncc1)C(=O)c1ccc(-c2cccc(Cl)c2)s1	mHTT-CaM PPI inh 75
Nc1c([N+](=O)[O-])ncn1CCO	none (no result: Pf apPOL inh)
Cc1ccccc1NC(=O)Cc1nc(-c2ccccc2)n[nH]1	none
COc1ccc(N(C(=O)c2cccc([N+](=O)[O-])c2)C(C)C2CC2)cc1 (configuration not stated)	none
CC1C(C#N)=C(N)SC(N)=C1C#N	mHTT-CaM PPI inh 98
CCC1CN2C=NC(N3CCN(C(=O)c4ccc(C(F)(F)F)s4)CC3)=CC2=N1 (configuration not stated)	none
Cc1ccnc(N2CCCC(C(=O)NCCCN3CCN(C)CC3)C2)n1 (configuration not stated)	none
Cc1cccc(NC(=O)N2CCCC2c2ccccc2C)c1 (configuration not stated)	none
CCN(CC)c1ccc(CNc2ccc3c(c2)ncn3CC)cc1	mHTT-CaM PPI inh 94
COc1ccc(N2CCN(c3ncc4c(n3)CCN(Cc3ccc(F)cc3)C4)CC2)cc1	mHTT-CaM PPI inh 57
COC(=O)c1ccc(-c2csc(NC(=O)Nc3ccc4c(c3)OCO4)n2)cc1	none
CC(=O)N1N=C(c2c(-c3ccccc3)c3cc(Cl)ccc3[nH]c2=O)CC1c1ccccc1Cl (configuration not stated)	mHTT-CaM PPI inh 93
Cn1c2c(c(=O)n(C)c1=O)C(c1ccc([N+](=O)[O-])cc1)C1=C(N2)c2ccccc2C1=O (configuration not stated)	none
O=C(O)C1C2CC=CC2c2cc([N+](=O)[O-])cc3c2N1CC1CC=CC31 (configuration not stated)	none
COc1ccc(C2/C=C\CN(Cc3ccccc3)[C@@H](C)C(=O)N2Cc2ccc(F)cc2)cc1 (some centres not stated)	mHTT-CaM PPI inh 73
CC(=O)Nc1c(Cl)cnn(-c2ccccc2)c1=O	none
COc1ccc(N=C(N)C(C#N)=Cc2[nH]c3ccccc3c2O)cc1	mHTT-CaM PPI inh 69
CC1CCN(c2nc3c(c(=O)n(Cc4ccc(F)cc4)c(=O)n3C)n2C)CC1	none
CCc1cccc(C)c1NC(=O)CN1C(=O)NC2(CCCCC2)C1=O	none
Cc1c(C)c(C(=O)Nc2ccc3c(c2)OCO3)n(Cc2ccccc2F)c1C	none
C[C@](N)(Cc1ccc(O)c(O)c1)C(=O)O	none (no result: mHTT-CaM PPI inh)
Cc1ccc(N2C(=O)c3ccc(Oc4ccc([N+](=O)[O-])cc4[N+](=O)[O-])cc3C2=O)cc1	none
CC(=O)N(C)Cc1nn(-c2ccccc2)c2c1CN(Cc1ccccc1F)CC2	mHTT-CaM PPI inh 68.0
Cc1ccc2nc(/C(C#N)=C/c3cccc(O)c3)[nH]c2c1	mHTT-CaM PPI inh 70
O=C(c1ccccc1)N1CCC(n2nc(-c3ccsc3)ccc2=O)CC1	mHTT-CaM PPI inh 99
Cc1nc2c(C(=O)O)c[nH]n2c(=O)c1Cc1ccc(Cl)cc1	none
COc1cc(C2C(C#N)=C(N)Oc3c2oc(CO)cc3=O)cc(OC)c1OC (configuration not stated)	none
Cc1ccc(Cl)cc1NC(=O)C1CC(=O)N(c2cccc([N+](=O)[O-])c2)C1 (configuration not stated)	mHTT-CaM PPI inh 54
Nc1c(C(=O)NCc2ccccc2Cl)nnn1-c1ccc(OC(F)(F)F)cc1	none
Cc1ccc(C(=O)Nc2ccccc2C)cc1	none
COc1cc(C(=O)Nc2ccc(-n3nncc3-c3ccccc3)cc2)cc(OC)c1OC	none
COc1cc([N+](=O)[O-])cc2c1NC(c1ccccc1Cl)C1CC=CC21 (configuration not stated)	none
Cc1ccc2[nH]cc(CCNC(=O)C3CCN(c4ccc(N5CCCCC5)nn4)CC3)c2c1	mHTT-CaM PPI inh 78
O=C(CCC1CCN(c2cc(NC3CC3)ncn2)CC1)NCc1ccccc1F	none
C[C@H]1CN(CCc2ccccc2)C(=O)[C@@H]1CC(=O)Nc1ccc(Br)cc1	none
COc1ccc([C@H]2C=C3CNS(=O)(=O)[C@H]3C[C@H]2OC(=O)c2cccs2)cc1	none
O=C1NN(c2ccc(Cl)c(Cl)c2)C(=O)/C1=C/c1ccccc1	mHTT-CaM PPI inh 96
Cc1nc2c(C(=O)NCc3ccco3)cnn2c(C)c1Cc1cccc(Br)c1	mHTT-CaM PPI inh 51
COc1ccc(N=Cc2cc([N+](=O)[O-])cc(Br)c2O)cc1Cl	none
Cc1ccc2c(c1)N/C(=C(/C=C(\Cl)[N+](=O)[O-])[N+](=O)[O-])O2	none
CCNC(=O)N1CCCC(c2cccc(C(=O)NCc3ccc(N(C)C)cc3)c2)C1 (configuration not stated)	mHTT-CaM PPI inh 54
O=c1[nH]c2ccccc2n1CCCSc1cccs1	none
O=C(COc1ccc(Cl)cc1Cl)N1CCN(c2ccc([N+](=O)[O-])cc2)CC1	none
Cc1ccc(C2=NNC(C)(C3(C)NN=C(c4ccc(C)cc4)S3)S2)cc1 (configuration not stated)	none (no result: Pf apPOL inh)
Cc1ccccc1-n1nc2c(c1NC(=O)c1cccs1)CS(=O)(=O)C2	none
COc1cccc(-c2nnc(NC(=O)c3ccc(S(=O)(=O)N4CCCCCC4)cc3)o2)c1	none
O=C(O)c1cc(Cl)ccc1-c1ccc(/C=C/c2cc(C(F)(F)F)[nH]c(=O)n2)o1	none
O=C(CCc1conc1-c1ccc(F)cc1)NC1CCCCC1	none
CCn1cnc2sc(C(=O)Nc3ccc4c(c3)OCO4)c(C)c2c1=O	none
COc1ccc(C(NC(C)=O)c2ccc3cccnc3c2O)cc1OC (configuration not stated)	mHTT-CaM PPI inh 100
COc1ccc2[nH]cc(CCN3CC(C(=O)Nc4ccc(F)c(Cl)c4)CC3=O)c2c1 (configuration not stated)	mHTT-CaM PPI inh 55
COc1ccc(S(=O)(=O)NCc2ccc(F)cc2)cc1OC	Pf apPOL inh 67.6
Cc1cccc(C)c1N=C1C(=O)Nc2ccc(Br)cc21	none
CC(C)C(=O)Oc1coc(CSc2nnc(NC(=O)c3cccs3)s2)cc1=O	Pf apPOL inh 74, mHTT-CaM PPI inh 82
CCn1ccc2oc(C)c(C(=O)N3CCN(c4cc(C)ccc4C)CC3)c2c1=O	mHTT-CaM PPI inh 85
O=C(Nc1cccc(F)c1)C1CC(=O)N(CCc2c[nH]c3ccc(F)cc23)C1 (configuration not stated)	none

Assay outcomes: PubChem BioAssay, University of Kansas High Throughput Screening Laboratory
